Paper PMC4336329 (PLoS ONE, 2015)
In all, about 310,000 compounds went through this assay and about 14,000 (4.5%) showed an effect of 50% or more. The effect is printed as a negative number. The sample as a whole holds a higher share of strong results than the screen did.

What follows are compounds tested against human ether-à-go-go-related gene (hERG) potassium channel (human, UniProt Q12809) (assay: primary screen, population patch clamp on CHO cells stably expressing hERG; higher = less effect of the substance).
human ether-à-go-go-related gene (hERG) potassium channel, sequence (Q12809 whole entry, looked up): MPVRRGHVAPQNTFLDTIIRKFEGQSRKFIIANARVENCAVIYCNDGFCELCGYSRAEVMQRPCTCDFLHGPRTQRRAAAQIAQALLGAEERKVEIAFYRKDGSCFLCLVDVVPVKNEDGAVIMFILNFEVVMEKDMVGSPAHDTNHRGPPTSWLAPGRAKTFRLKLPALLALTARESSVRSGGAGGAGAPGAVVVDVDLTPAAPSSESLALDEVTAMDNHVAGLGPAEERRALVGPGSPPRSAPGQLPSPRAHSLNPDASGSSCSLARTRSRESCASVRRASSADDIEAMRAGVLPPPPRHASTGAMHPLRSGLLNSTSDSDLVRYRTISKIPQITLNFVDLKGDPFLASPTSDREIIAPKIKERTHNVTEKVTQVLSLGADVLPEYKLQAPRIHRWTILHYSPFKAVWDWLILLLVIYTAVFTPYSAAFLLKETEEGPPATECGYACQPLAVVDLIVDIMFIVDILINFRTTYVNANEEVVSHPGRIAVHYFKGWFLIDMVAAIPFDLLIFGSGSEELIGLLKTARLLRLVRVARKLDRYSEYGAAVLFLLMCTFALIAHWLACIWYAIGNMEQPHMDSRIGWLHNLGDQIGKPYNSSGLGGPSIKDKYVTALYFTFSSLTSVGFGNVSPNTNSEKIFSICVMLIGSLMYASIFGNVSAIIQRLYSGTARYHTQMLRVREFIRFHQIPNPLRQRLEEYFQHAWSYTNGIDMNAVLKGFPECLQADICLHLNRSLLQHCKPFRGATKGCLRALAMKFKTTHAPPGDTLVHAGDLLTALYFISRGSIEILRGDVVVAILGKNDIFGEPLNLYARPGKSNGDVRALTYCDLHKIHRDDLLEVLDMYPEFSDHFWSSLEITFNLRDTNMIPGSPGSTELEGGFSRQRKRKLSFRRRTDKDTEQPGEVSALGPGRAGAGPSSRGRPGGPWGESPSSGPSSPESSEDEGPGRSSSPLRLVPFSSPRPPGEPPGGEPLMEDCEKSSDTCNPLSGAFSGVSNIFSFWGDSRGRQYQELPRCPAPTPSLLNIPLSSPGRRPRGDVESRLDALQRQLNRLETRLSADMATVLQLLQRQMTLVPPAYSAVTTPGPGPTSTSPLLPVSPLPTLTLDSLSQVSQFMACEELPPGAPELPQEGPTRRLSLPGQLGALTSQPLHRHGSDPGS
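Note: peak tail current of the secondary pulse compared with the same well before compound.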

| SMILES | hERG current change (%, negative = inhibition) at 10uM |
| --- | --- |
| C=CCc1ccc(OC)c(OC)c1 | 23.8% |
| Cc1cc(C)c2nc(N(CCCN(C)C)C(=O)C3=COCCO3)sc2c1.Cl | -65.9% |
| CCOC(=O)C1CCN(S(=O)(=O)c2ccc(CNC(=O)c3ccccc3)s2)CC1 | -50.3% |
| Cc1cc(Cl)ccc1Oc1ncnc2oc(-c3ccccc3)cc12 | -0.172% |
| O=C(Nc1ccc2c(c1)OCCO2)C1CCN(C(=O)c2ccc(Br)cc2)CC1 | -52.7% |
| CC(=O)n1cc([C@@H]2C=C(C(=O)O)O[C@H](OCc3ccc(CO)cc3)C2)c2ccccc21 | 0.587% |
| COc1ccc(N2CCN(C(=O)CCNS(=O)(=O)c3cccs3)CC2)cc1 | -26% |
| COc1cccc(-c2cccc(NC(=O)C3CCN(C4CCOCC4)CC3)c2)c1 | -42% |
| Cc1cccc(NC(=O)CSc2nnc(-c3cc(C)[nH]n3)n2N)c1 | -29.1% |
| COc1ccc(-c2nc3ccccc3c(C(=O)Nc3ccc(S(=O)(=O)Nc4cc(C)on4)cc3)c2C)cc1 | -7.09% |
| COc1cc(OC)cc(C(=O)Nc2ccc3nc4n(c(=O)c3c2)CCCCC4)c1 | -48.7% |
| COc1ccc(C(CNC(=O)c2oc3ccc(F)cc3c2C)N2CCCCC2)cc1 (stereo not shown) | -59.9% |
| O=C(C1=C[C@@H](C2CC2)C[C@@H](OCc2ccc(CO)cc2)O1)N1CCN(Cc2ccc3c(c2)OCO3)CC1 | -51.7% |
| CC(C)CC(C(=O)OCC(=O)c1c(N)n(C)c(=O)n(C)c1=O)N1C(=O)c2ccccc2C1=O (stereo not shown) | -27% |
| CC(C)Cc1nnc(NC(=O)CCC(=O)N2CCN(c3ccc([N+](=O)[O-])cc3)CC2)s1 | -72.3% |
| O=C(Nc1cccnc1)Nc1ccc(F)c(Cl)c1 | -36.8% |
| O=C(NCC(c1cccs1)N1CCOCC1)c1ccccc1NS(=O)(=O)c1ccc(Br)cc1 (stereo not shown) | -38.4% |
| CCN1CCCC(OC(=O)c2cc(-c3ccc(C)cc3)nc3ccccc23)C1.Cl (stereo not shown) | -8.97% |
| N#Cc1cnn(-c2cccc(Cl)c2)c1N | 11.6% |
| CCOC(=O)C1CCCN(S(=O)(=O)c2cccc3cccnc23)C1 (stereo not shown) | -14.9% |
| OC(CNCc1ccco1)Cn1c2ccccc2c2ccccc21 (stereo not shown) | -58.4% |
| Cc1ccccc1NCc1ccc([N+](=O)[O-])s1 | -38.8% |
| CCOC(=O)c1cnc2c(Cl)c(Cl)ccc2c1N1CCN(C)CC1.Cl | -55.5% |

| SMILES | hERG current change (%, negative = inhibition) at 10uM |
| --- | --- |
| COC(=O)CCC(=O)OC1(C)C(=O)C2=CN(Cc3ccc(OC)cc3)C(c3ccc(OC)cc3)=CC2=C(Br)C1=O (stereo not shown) | -58.7% |
| Cc1ccc(S(=O)(=O)Nc2ccc(C(=O)NCc3ccccn3)cc2)cc1 | -7.17% |
| Cc1ccc(C(=O)NC(C)c2ccc(-n3ccnc3)cc2)o1 (stereo not shown) | -37.4% |
| COc1ccc(C(=O)CN2CCN(CCN3C(=O)c4cccc5cccc(c45)C3=O)CC2)cc1 | -26.5% |
| Cc1ccc(S(=O)(=O)N2CCC(C(=O)N3CCN(c4ccccn4)CC3)CC2)cc1 | -19.4% |
| COC(=O)c1[nH]c2ccc(Br)cc2c1NC(=O)CN1CCCc2ccccc21 | -4.4% |
| Cc1ccc2c(c1)c1c(n2CC(O)CN2CCCCC2C)CCCC1 (stereo not shown) | -42.6% |
| O=C(Cc1nnc(NC(=O)Nc2ccccc2F)s1)NCc1ccccc1 | 8.98% |
| CCN(CC)C(=O)CSC1=C(C#N)C(c2ccco2)C(C(=O)OCCOC)=C(C)N1 (stereo not shown) | 10.5% |
| CCOc1cc(/C=C(\C#N)C(N)=O)ccc1OCc1c(C)no[n+]1[O-] | -0.204% |
| CCn1c(SCC(=O)Nc2ccccc2F)nnc1-c1cnccn1 | -34.9% |
| COc1ccccc1NC(=O)CCS(=O)(=O)c1ccccc1 | 12.7% |
| Cc1sc2ncn(CC(=O)N3CCN(c4ccccn4)CC3)c(=O)c2c1S(=O)(=O)N1CCCCC1 | -36.7% |
| Cn1c(SCC(=O)Nc2ccc3[nH]c(=O)[nH]c3c2)nnc1-c1ccc(F)cc1 | 7.63% |
| Cn1cc(CN2CC3C[C@@H]4CC2C[C@H](C3)C4)c(-c2ccc3c(c2)OCCO3)n1 | -8.66% |
| COc1ccc(Br)cc1C(=O)Nc1ccccc1N1CCN(C(=O)c2ccccc2)CC1 | -52.4% |
| CC(Sc1nnc2ccccn12)C(=O)Nc1ccc(Cl)cn1 (stereo not shown) | -1.5% |
| O=C(c1ccc(-c2ccc([N+](=O)[O-])cc2)o1)N1CCCCCCC1 | -22.7% |
| Cn1cc(CNCCCn2ncc3ccccc32)c(-c2ccccc2F)n1 | -36.3% |
| CC(=O)OCCNc1cc(Sc2nc3ccccc3[nH]2)c2nonc2c1[N+](=O)[O-] | -12.1% |
| Cc1cccc(NC(=O)c2cc(-c3ccco3)nc3ccccc23)n1 | 4.05% |
| CCOc1ccc(N(CC(=O)Nc2ccccc2C(=O)N2CCOCC2)S(=O)(=O)c2ccc(F)cc2)cc1 | -30.5% |
| N=c1n(-c2ccccc2)c(O)cc(=O)n1-c1ccccc1 | -6.28% |

| SMILES | hERG current change (%, negative = inhibition) at 10uM |
| --- | --- |
| CC(=O)N1CCN(c2ccccc2NC(=O)COc2ccccc2C)CC1 | -14% |
| O=C(c1cc(COc2c(F)cccc2F)on1)N1CCC(c2ccncc2)CC1 | -38.5% |
| N#Cc1ccc(CSc2nnc(-c3ccncc3)n2CCc2ccccc2)cc1 | -74.1% |
| Cl.O=C(Nc1cccc(Cl)c1)NC1CCN(C2CCCCC2)C1 (stereo not shown) | -56.6% |
| CCOCCOc1nc2c(c(=O)n(C)c(=O)n2C)n1CCc1ccccc1 | 0.435% |
| OCCN1CCN(Cc2cc(Cl)c3cccnc3c2O)CC1 | 16.6% |
| Cc1ccc2nc(SCC(=O)N3CCN(C(=O)c4ccco4)CC3)[nH]c2c1 | -35.3% |
| CCOC(=O)c1cc2c(=O)n3ccccc3nc2n(C(C)C)c1=NC(=O)c1c(-c2ccccc2Cl)noc1C | 24.3% |
| COc1ccc(Cl)cc1NS(=O)(=O)c1cccc(C(=O)NCC(c2ccco2)N(C)C)c1 (stereo not shown) | -2.01% |
| O=C(COc1ccccc1F)NNC(=O)c1ccc(N2CCCCC2)c([N+](=O)[O-])c1 | -36% |
| CCC(C)NC(=O)CSc1nc2ccsc2c(=O)n1-c1ccc(OC)cc1 (stereo not shown) | -3.72% |
| COc1ccc(S(=O)(=O)N2CCN(CCC(=O)Nc3ccc(F)cc3)CC2)cc1 | -18.9% |
| CCN(CC(=O)Nc1c(F)cccc1F)C(=O)CSc1ccccc1 | 8.37% |
| O=C(OC(C(=O)NCc1ccco1)c1ccc(Cl)cc1)c1cccs1 (stereo not shown) | 17.6% |
| O.[I-].c1ccc2[nH]c(-c3cc[nH+]c4ccccc34)nc2c1 | -12.6% |
| Cl.OCCCCNCc1ccc(OCc2ccccc2Cl)cc1 | -15.9% |
| CCCN1C(=O)c2ccccc2NC1c1ccc(Cl)cc1 (stereo not shown) | -7.23% |
| CCOc1ccccc1NC(=O)CC1NCCNC1=O (stereo not shown) | -8.89% |
| O=C(OCC(=O)N1CCN(c2ccccc2)CC1)c1ccccc1[N+](=O)[O-] | -28.8% |
| CCN1CCN(c2ccc(S(=O)(=O)N3CCOCC3)cc2NC(=O)CC(C)C)CC1 | 0.99% |
| COc1ccc(-c2cc(C(=O)N3CCN(Cc4ccc5c(c4)OCO5)CC3)on2)cc1OC | 2.8% |
| Cc1cc(=O)oc2c(C)c(OC(C)C(=O)NC3CCN(Cc4ccccc4)CC3)ccc12 (stereo not shown) | -48.1% |
| CC(=O)c1cc(-c2ccccc2)n(CC(=O)N2CCCC2)c1C | 13.3% |

| SMILES | hERG current change (%, negative = inhibition) at 10uM |
| --- | --- |
| COc1cccc(CNC(=O)CCC2CCCN(C3CCOCC3)C2)c1 (stereo not shown) | -0.768% |
| COC(/C=C/Nc1ccc(C)cc1)=C(C#N)C#N | -38% |
| Cc1cccc(CN2CCN(Cc3cccc(-n4cccn4)c3)CC2CCO)n1 (stereo not shown) | -45.7% |
| CC1(C)c2[nH]c3ccccc3c2C[C@H]2C(=O)N(N)CC(=O)N21.Cl | 19% |
| O=C1c2ccccc2C(=O)N1CCCn1c(=O)oc2ccccc21 | 11.4% |
| CCCN1C2CCCC1CC(NC(=O)c1ccccc1OCC)C2 (stereo not shown) | -47.2% |
| CS(=O)(=O)N1CCCC(C(=O)NCCN2CCC(Cc3ccccc3)CC2)C1 (stereo not shown) | -28% |
| O=C(Cn1cnc2ccccc21)N/N=C/C(Br)=C/c1ccccc1 | 5.98% |
| CC(=O)Nc1ccc(NC(=O)CSc2nccn2Cc2ccc(Cl)cc2)cc1 | -9.56% |
| COc1c(C)cc(C(=O)C2CCCN(C(=O)/C=C/c3ccccn3)C2)cc1C (stereo not shown) | -15.8% |
| O=C(CCC(=O)N1CCSc2ccccc21)NC1CCCCC1 | -2.55% |
| Cc1cccc(N2CCc3c2nc2ccccc2c3N)c1.O=C(O)C(=O)O | -53.7% |
| C=CCSc1nnc2c(n1)OC(c1ccco1)Nc1ccccc1-2 (stereo not shown) | -7.61% |
| COc1ccc(C2c3ccc(O)cc3Oc3ncn(Cc4ccccc4)c(=N)c32)cc1OC (stereo not shown) | -51.7% |
| Cc1cccc(CCNc2nc3ccc(C)cc3n3cnnc23)c1 | 17.3% |
| N#Cc1ccc(Cn2c(-c3ccc(F)cc3)noc2=O)cc1 | -17.8% |
| COc1ccc(C(=O)Nn2cnnc2)cc1OC | 14.6% |
| O=C(NCCN1CCCCC1)/C(=N\O)c1ccccc1 | 5.35% |
| Cc1cccc(-n2ccnc2CN2CCN(C3CCCC3)C(CCO)C2)c1 (stereo not shown) | -59.1% |
| Cc1ccc(Nc2nc(N)nc(CN3CCN(Cc4ccccc4)CC3)n2)cc1Cl | -76.4% |
| O=C(Cn1c(=O)oc2cc(S(=O)(=O)N3CCCC3)ccc21)N1CCc2ccccc2C1 | -32.3% |
| CCOc1cccc(CN2CCCC(C(=O)Nc3cccc(-n4cccn4)c3)C2)c1 (stereo not shown) | -56.3% |
